An excerpt weighted towards active compounds, which were near 4% of everything screened.
TWEAK-Fn14 inh = inhibitors of TWEAK-Fn14 signaling, primary screen, luciferase reporter cells, uHTS | TWEAK-stimulated Fn14 reporter cells, luciferase luminescence, 8 h | inhibition, % at 10 µM | 360,000 compounds, 2% hits; in the data active means inhibition above about 50%
CF NFkB block = inhibitors of PAF-induced NF-kB signaling, primary screen, cell-based, GFP fluorescence, uHTS; 360,000 compounds, 0.86% hits; KKLEB NF-kB-GFP reporter, GFP fluorescence overnight; inhibition, % at 5 µM;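 active means at least 50% inhibition at 5 µM, scaled per plate between neutral and stimulator controls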;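 further: PAF is a Pseudomonas aeruginosa culture filtrate used as stimulus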
KKLEB cytotox = cytotoxicity in KKLEB CF airway cells, primary screen, cytotoxicity control for CF NF-kB inhibitor project, cell-based, uHTS, fluorescence assay plates | KKLEB CF airway cells viability, ATPlite luminescence, overnight; stronger effect = lower value; cells stimulated with P. aeruginosa culture filtrate | 360,000 compounds, 0.36% hits | activity change (cytotoxicity), % at 5 µM;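 active means corrected activity change at or below -50% at 5 µM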
HIF-2a block = HIF-2a reporter inhibitors, primary screen, luminescence, 786-0 RCC cells | 786-0 RCC cells HIF-2a reporter, luciferase luminescence, overnight | inhibition, % at 18.8 µM | 360,000 compounds, 0.72% hits;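 active means inhibition of the luminescence signal of 40% or more relative to plate controls, in a single-dose primary screen at 18.75 µM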
Peg3 promoter = Peg3 promoter-driven luciferase inhibitors, primary screen, cell-based, HeLa, luciferase luminescence | 360,000 compounds, 1.7% hits | HeLa PEG-Prom luciferase reporter, overnight | inhibition, % at 20 µM;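 active means inhibition of at least 50% at 20 µM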
TROY signal inh = inhibitors of TROY-driven NF-kB signaling, primary screen, Q293 LMP1-TROYcd cells, NF-kB luciferase, uHTS; Q293 LMP1-TROYcd NF-kB luciferase reporter, 4 h; inhibition, % at 10 µM; 360,000 compounds, 0.98% hits;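 active means compounds whose plate-normalised and pattern-corrected inhibition of the luciferase reporter signal at the single screening dose is 50% or more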
CF NFkB inh conf = inhibitors of PAF-induced NF-kB signaling, retest, confirmation, cell-based, GFP fluorescence, single concentration. KKLEB CF airway cells, overnight. shares compounds with CF NFkB block. inhibition, % at 5 µM. 1,300 compounds, 64% hits; in the data active means inhibition above about 40%;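 further: stimulus PAF is a Pseudomonas aeruginosa filtrate and not platelet activating factor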
A number is an active result; 0 = inactive; - = no result given.

SMILES	TWEAK-Fn14 inh	CF NFkB block	KKLEB cytotox	HIF-2a block	Peg3 promoter	TROY signal inh	CF NFkB inh conf
CS(=O)(=O)Nc1ccc(-c2cnc3cccnn23)cc1	65	60	0	0	0	0	71
CCOC(=O)[C@@H]1[C@H]2COc3ccc(Br)cc3[C@H]2N2C(=O)N(c3ccc(C)cc3)C(=O)[C@]12C	0	50.8	0	0	0	0	41.9
CC(C)C[C@H]1CNC(=S)N1C[C@H]1CCCN1C[C@H](Cc1ccccc1)N1C[C@H](Cc2ccc(O)cc2)N(CC2CCCCC2)C1=S	0	65	0	0	93	0	0
CC(=O)Nc1ccc(-c2ccnc3c2CC(C(=O)NCc2ccccc2)O3)cc1 (stereo not given)	0	55.7	0	0	0	0	48.8
COC(=O)c1cc(NC(=O)c2cccnc2)cc(C(=O)OC)c1	0	0	0	0	0	0	-
O=C(Nc1ccc(C(=O)N2CCCCC2)cc1)[C@H]1O[C@@H](n2ccc(=O)[nH]c2=O)[C@H](O)[C@@H]1O	0	0	0	0	0	0	-
CC(C)=CCc1cc(-c2oc3cc(O)cc(O)c3c(=O)c2O)ccc1O	0	0	0	0	0	0	-
C=C(C)[C@@H]1CC[C@]2(C(=O)O)CC[C@]3(C)[C@H](CC[C@@H]4[C@@]5(C)CC[C@H](O)C(C)(C)[C@@H]5CC[C@]43C)[C@@H]12	0	69.7	0	0	54.0	0	55.8
CC(=O)Nc1ccc(NC(=O)COC(=O)c2c3c(nc4ccccc24)CCN(Cc2ccccc2)C3)cc1	0	57	0	0	0	0	72
COc1ccc(C(C)(O)c2nc(-c3cccc(F)c3)cs2)cc1 (stereo not given)	0	0	0	0	0	0	-
OCCCNc1ncnc2scc(-c3ccc(Cl)cc3)c12	73	63	0	0	0	0	81
Brc1cccc(CSc2nnc(-c3ccncc3)o2)c1	62.5	59.1	0	0	0	0	69.0
O=C(CN1C(=O)c2ccccc2S1(=O)=O)NC1CCCC1	0	0	0	0	0	0	-
CCC(Oc1ccccc1)C(=O)Nc1ncc([N+](=O)[O-])s1 (stereo not given)	0	50.2	0	0	0	0	46.1
CN(C)c1ccc(CNn2cnnc2SCc2ccc(F)cc2)cc1	0	0	0	0	0	0	-
COc1ccc(CNC(=O)C[C@H]2C[C@H](C(=O)N3CCCCC3)[C@@]3(CCc4ccccc4)c4[nH]c5ccc(Cl)cc5c4CCN3C2=O)cc1OC	0	50.8	0	0	0	0	0
COc1ccc([C@H]2CC(=O)C=C(c3ccc(OC)c(OC)c3)C2)cc1	0	57	0	0	0	0	0
Cc1ccc(O)c(CNCCNCc2cc(C)ccc2O)c1	0	0	0	0	0	0	-
CN(C)CCN(C(=O)c1ccc(S(=O)(=O)N(C)c2ccccc2)cc1)c1nc2cc3c(cc2s1)OCO3	0	0	0	0	0	0	-
O=C(c1cc(-c2ccc(Cl)c(Cl)c2)on1)N1CCOCC1	0	0	0	0	0	0	-
O=C(O)c1cccc(Nc2ncnc3ccc(Br)cc23)c1	0	0	0	0	0	0	-
N=c1c(S(=O)(=O)c2ccc(Br)cc2)cc2c(=O)n3ccccc3nc2n1Cc1ccco1	0	82.3	0	0	0	0	0
Cc1nc2sc(C(N)=O)c(N)c2c(C)c1CC(=O)c1ccccc1	0	59	0	0	0	0	75
COc1ccc(CCNC(=O)c2nnn(-c3ccccc3OC)c2N)cc1OC	0	0	0	0	0	0	-
NC(CCc1ccccc1)c1csc(Nc2ccccn2)n1 (stereo not given)	0	0	0	0	0	0	-
SMILES	TWEAK-Fn14 inh	CF NFkB block	KKLEB cytotox	HIF-2a block	Peg3 promoter	TROY signal inh	CF NFkB inh conf
CC(C)C[C@@H](CN1CCC[C@@H]1CN1C(=S)NC[C@@H]1Cc1ccc(O)cc1)N1C[C@H](Cc2ccc(O)cc2)N(CC2CCCCC2)C1=S	0	67	0	0	98	0	46
COc1cc(C(=O)Nc2ccncc2)cc(OC)c1OC	0	0	0	0	0	0	-
CC1CC2C3CCC4=CC(=O)C=CC4(C)[C@@]3(Cl)C(O)CC2(C)C1(O)C(=O)CO (stereo not given in full)	0	66.5	0	0	0	0	0
CCOc1ccc(CCN2C(=S)N([C@@H](Cc3ccc(O)cc3)CN3CCC[C@@H]3CN3C(=S)NC[C@@H]3CC(C)C)C[C@@H]2Cc2ccc(O)cc2)cc1	0	55	0	0	101	0	0
CC1CC(C)CN(C(=O)CSc2ncnc3sccc23)C1 (stereo not given)	0	0	0	0	0	0	-
O=C(O)c1cccc(N/N=C/c2sc(N3CCOCC3)nc2-c2ccccc2)c1	0	0	0	0	0	0	-
Cc1ccc(S(=O)(=O)Nc2ncccn2)cc1	0	0	0	0	0	0	-
COc1ccc(C(=O)Nc2ccc(O)c3c(=O)cc(-c4cccc(Cl)c4)oc23)cc1	0	50	0	0	0	0	0
CCOC(=O)[C@]12CCC=C1N(CCC1=CCCCC1)C(=O)[C@H](CC(=O)N1CCCCC1)C2	0	-	-	0	-	0	-
CSc1nc2ccc(S(=O)(=O)N(C)C)cc2s1	0	0	0	0	0	0	-
CC(=O)Nc1ccc(-c2ccnc3c2CC(C(=O)NCc2ccco2)O3)cc1 (stereo not given)	0	60.0	0	0	0	0	60.9
Oc1ccc(C[C@H]2CNC(=S)N2CC2CCCN2C[C@H](Cc2ccc(O)cc2)N2C[C@H](Cc3ccc(O)cc3)N(CC3CCCCCC3)C2=S)cc1 (stereo not given in full)	89	62	0	0	54	0	0
COc1ccccc1[C@]1(C)ON(c2ccccc2C(F)(F)F)C1=O	0	55.5	0	0	81.9	0	70.2
CCOC(=O)CNC(=O)C(CC(N)=O)NC(=O)OC(C)(C)C (stereo not given)	0	0	0	0	0	0	-
COc1ccc(Nc2cc(C)nc3ccc(C)cc23)cc1	0	0	0	0	0	0	-
Cc1ccccc1-c1cnc(C(O)c2ccc(F)c(F)c2)[nH]1 (stereo not given)	0	0	0	0	0	0	-
Cn1nccc1C(=O)Nc1cc(Cl)ccc1Cl	0	69.5	0	0	0	0	0

Compound activity (PubChem)
